An excerpt weighted towards active compounds, which were near 1.3% of everything screened.
Akt phos inh: inhibitors of Akt phosphorylation; Neuro2A IGF-stimulated pAkt S473 HTRF, 20 min; hits give low values; activity change, % for hits at 50 µM; actives 0.32% (n = 360,000); in the data active means activity change below about -80%; inconclusive means mostly about -51% to -80%
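Neuro2A cells in DMEM with 0.5% FBS, overnight at 37 deg C, given compound at single 50 µM final, then IGF (6 nM final) for 20 min at 37 deg C. Lysed; phospho-Akt Ser473 by HTRF after 24 h, 665/615 ratio.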
CtBP-E1A blk: CtBP/E1A binding inhibition. actives 0.49% (n = 340,000). AID 651724. AlphaScreen GST-E1A/His-CtBP binding, 1536-well; hits give low values. activity change, % (no concentration beside the values)
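GST-E1A and His-tagged CtBP (125 nM each as 5X stock) were preincubated with pin-transferred compound for 2 h at 37 °C in the dark, then glutathione donor and nickel acceptor beads were added for 1 h before AlphaScreen reading.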
Six1-Eya2 inh: blocks human Six1 binding to Eya2; Q15475+O00167; AlphaScreen GST-Six1/His-Eya2 binding, biochemical; hits give low values; activity change, % (test concentration not listed); actives 0.56% (n = 360,000); AID 651725
Target sequence (O00167 whole entry, looked up): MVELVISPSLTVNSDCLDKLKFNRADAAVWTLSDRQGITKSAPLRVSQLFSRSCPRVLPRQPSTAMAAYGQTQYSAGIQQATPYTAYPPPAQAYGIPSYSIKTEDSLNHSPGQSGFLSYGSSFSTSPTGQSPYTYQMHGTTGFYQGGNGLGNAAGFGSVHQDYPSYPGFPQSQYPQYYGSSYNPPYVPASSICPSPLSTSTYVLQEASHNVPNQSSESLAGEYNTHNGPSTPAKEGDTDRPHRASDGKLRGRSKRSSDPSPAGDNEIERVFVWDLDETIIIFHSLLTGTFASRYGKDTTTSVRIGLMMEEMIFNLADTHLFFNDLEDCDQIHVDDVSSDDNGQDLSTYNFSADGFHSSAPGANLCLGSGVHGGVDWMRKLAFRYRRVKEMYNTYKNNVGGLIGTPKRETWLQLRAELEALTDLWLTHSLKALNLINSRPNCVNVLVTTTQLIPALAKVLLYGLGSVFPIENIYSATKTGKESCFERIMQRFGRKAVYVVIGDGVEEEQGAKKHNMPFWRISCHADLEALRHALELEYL
Target sequence (Q15475 whole entry, looked up): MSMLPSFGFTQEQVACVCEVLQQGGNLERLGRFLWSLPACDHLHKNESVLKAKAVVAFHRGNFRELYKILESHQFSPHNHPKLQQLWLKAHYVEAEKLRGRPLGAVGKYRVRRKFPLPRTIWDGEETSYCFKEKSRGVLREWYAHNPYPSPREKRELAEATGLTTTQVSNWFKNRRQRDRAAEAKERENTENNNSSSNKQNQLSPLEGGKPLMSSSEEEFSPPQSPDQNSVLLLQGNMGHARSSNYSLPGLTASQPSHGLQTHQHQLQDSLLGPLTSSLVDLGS
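Six1/Eya2 binding was read as AlphaScreen signal after compounds were pinned into GST-Six1 plus His-tagged Eya2 (5X stock 250/500 nM) in pH 8.0 Tris/NaCl/TCEP buffer, beads added, then incubated 1 h, 37 C, dark.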
CCT chaperon mod: changes cytosolic chaperonin activity | purified chaperonin ATPase assay, HTRF ADP detection, 30 min | activity change, % (concentration not given with the values), hits read low | actives 0.3% (n = 360,000); in the data active means activity change below about -30%
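Enzyme 40 or 20 nM (batch-dependent) in Tris pH 7.4/KCl/MgCl2/DTT; cpd 76 uM single point; ATP 10 uM; 30 min 37 °C; Transcreener ADP HTRF detection, 30 min RT; ratio 665/615.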
* hit, by the source's call; i = inactive; ? = inconclusive; . = not tested or not shown. Unless noted, no stated cut-off is given here; in the data, active means activity change below about -65%; inconclusive means mostly about -30% to -63%; inactive means weaker than that. On the % scale 0 is the no-effect control and ±100 the full control effect.

SMILES	Akt phos inh	CtBP-E1A blk	Six1-Eya2 inh	CCT chaperon mod
Cc1cc(C)c(C#N)c(SCc2ccc(F)cc2)n1	i	.	9	-1
Nc1ccc(-c2nc3cc(N)ccc3s2)cc1	i	3	1	-42*
COc1ccccc1C(=O)NCC(c1cccs1)N1CCc2ccccc21 (stereo not given)	i	-1	?	-7
CC1(C)O[C@@H]2[C@H](O1)[C@@H](CO)O[C@H]2n1cnc2c(=O)[nH]cnc21	i	2	0	-49*
CCCCN1C(=O)C(CC(=O)NCc2ccco2)CC(C(=O)N2CCCCCC2)=C1C (stereo not given)	i	2	15	0
COc1cc(C(=O)N2CCC2(C)C(=O)NC(C)C)cc(OC)c1OC (stereo not given)	i	9	-4	-1
COc1ccc(CN2CCN(C3CCC3)CC2CCO)cc1C (stereo not given)	i	.	-2	-3
C=CCOc1ccc(C(=O)/C=C2/C(=O)Nc3ccccc32)cc1	i	1	1	-45*
COCCCNC(=O)/C(C#N)=C/c1ccc(OCC(=O)O)c(OC)c1	i	5	?	1
C(C#CCCCCCCCCC[n+]1ccccc1)#CCCCCCCCCC[n+]1ccccc1	i	-6	9	-2
O=c1[nH]nc(N=Nc2c(O)[nH]c3ccc(F)cc23)c(=O)[nH]1	i	-71*	-80*	0
Cc1ncc(CO)c(/C=N/NC(=O)c2cc(Br)ccc2O)c1O	i	.	?	-5
Cc1ccc(C(=O)Oc2cc(C)n(C)c(=O)c2)cc1	i	-23	-95*	-2
COc1cccc(/C=N/NC(=O)CNC(=O)COc2cccc(C)c2)c1O	i	.	-73*	1
CC(C)OCCCN1CN(S(=O)(=O)c2cccs2)c2nc3ccccc3nc21	i	2	4	-3
Cc1ccc(-c2[nH]ncc2/C=N/n2c(COc3ccccc3)nc3ccccc3c2=O)cc1	i	-1	-1	1
O=C1OC(Sc2ccccc2)(c2ccccc2)c2ccccc21 (stereo not given)	i	4	5	1
COc1ccccc1NS(=O)(=O)c1cccc(C(=O)N2CCCC2)c1	i	11	-2	-1
NC(=O)N/N=C/c1ccc([N+](=O)[O-])o1	i	-5	16	-1
CCn1c(C)nc2cc(S(=O)(=O)C(F)(F)C(F)C(F)(F)F)ccc21 (stereo not given)	i	4	3	-48*
Cc1csc(NC(=O)c2cc(=O)[nH]c3ccc(S(=O)(=O)N4CCOCC4)cc23)n1	i	-70*	?	0
COc1cc([N+](=O)[O-])ccc1NC(=O)CN1C(=O)NC2(CCCCC2C)C1=O (stereo not given)	i	-11	2	-3
Fc1cccc(CCN2CCNC[C@@H]2CC2CCCCC2)c1	i	-1	-1	-1
COc1ccc2nc(C3CCCCC3)c3c(c2c1)CCC3	i	11	11	0
Cc1ccc(NC(=S)NNC(=O)c2nn(C)cc2Cl)cc1	i	-28	-18	1
SMILES	Akt phos inh	CtBP-E1A blk	Six1-Eya2 inh	CCT chaperon mod
CCOc1ccc(NS(=O)(=O)c2c(C)nc3sc(CC)nn3c2=O)cc1	i	-1	0	-3
c1ccc(-c2noc(-c3ccco3)n2)nc1	i	-5	-6	0
O=C(Nc1nc(-c2ccccn2)cs1)c1cc(S(=O)(=O)N2CCOCC2)ccc1F	i	?	-90*	0
CCc1cc(C(=O)N/N=C/c2ccc(O)cc2O)c2ccccc2n1	i	-97*	-93*	0
CCc1cc(=O)oc2c(C)c(OC(C)C(=O)NCCCn3ccnc3)ccc12 (stereo not given)	i	0	1	-1
CCOc1ccc(CNC(=O)CCn2c(=O)oc3ccccc32)cc1OC	-105%*	5	1	-1
Cc1ccc(/C=C/C(=O)OCC(=O)N(C)c2c(N)n(Cc3ccccc3)c(=O)[nH]c2=O)o1	i	1	8	1
COc1ccc2cc(C(=O)NCc3ccco3)c(=Nc3ccc(C(=O)O)cc3)oc2c1	-112%*	0	-9	0
Clc1ccc(CSc2nnc([C@@H]3CCCN3)o2)cc1Cl	-106%*	-1	-9	-3
Cc1cc(NC(=O)c2ccc(Cn3nc(C)c(Br)c3C)o2)no1	i	-29	-70*	-2
COC(=O)c1ccc(/C=C(\C#N)c2ccccn2)cc1	i	7	-7	3
COc1cccc(/C=N/NC(=O)c2ccc3nc[nH]c3c2)c1O	i	-96*	-87*	-2
CCOc1cc(S(=O)(=O)NCc2ccc(OC)cc2)c(OCC)cc1-n1cnnn1	-92%*	0	-5	0
O=C(OCCN1CCN(C2=NS(=O)(=O)c3ccccc32)CC1)c1ccccc1F	i	-5	-1	1
CCC(=O)Nc1c(C(=O)Nc2ccc3c(c2)OCCO3)oc2ccccc12	i	-2	2	-2
COc1ccc(CC(=O)Oc2ccc(F)cc2)cc1	i	22	28	-1
C=CCn1c(=O)n(CCC#N)c(=O)n(CCC#N)c1=O	-99%*	7	3	-3
O=C(CCl)NNC(=O)c1c(O)c2ccccc2[nH]c1=O	i	-19	-23	-4
Cc1ccc(OCC(=O)N2CCN(C(=O)CCC3CCCC3)CC2)cc1	i	4	-3	-76*
CCCn1c(SCC(=O)NCc2ccco2)nnc1C(C)C	i	6	3	-42*
CCOC(=O)c1ccccc1NC(=O)c1c(O)c2ccccc2n(CC)c1=O	i	8	8	-1
CN1CCN(S(=O)(=O)c2cccc(S(=O)(=O)c3ccc(Cl)c(Cl)c3)c2)CC1	-108%*	2	2	-1
O=C(NCCc1ccccc1)c1cc(S(=O)(=O)N2CCOCC2)ccc1F	i	-12	1	2
CN(C(=O)c1cccc(NC(=O)Cc2cccc([N+](=O)[O-])c2)c1)C1CC1	i	7	-2	-1
COc1ccc2nc(NC(=O)c3ccoc3C)sc2c1	-110%*	-3	-2	-7
SMILES	Akt phos inh	CtBP-E1A blk	Six1-Eya2 inh	CCT chaperon mod
C=CCn1c(C)cc(C(=O)CSc2nc3ccccc3c(=O)[nH]2)c1C	-110%*	-13	-28	2
COc1ccc(C(N)c2nccc3cc(OC)c(OC)cc23)cc1OC (stereo not given)	i	?	-75*	-1
CSc1nccn1CC(=O)Nc1ccc(F)cc1	-114%*	1	-1	0
C/C(=N\N=C1\NC(=O)C(CC(=O)Nc2ccc(C)c(Cl)c2)S1)C(C)(C)C (stereo not given)	i	-8	3	-44*
N#CCCn1cc(C=C(C#N)C#N)c(-c2ccc(Cl)cc2)n1	i	-8	2	-4
CC(C)C(C)(C#N)NC(=O)CSc1nc(C2CCCCC2)n(-c2ccccc2)n1 (stereo not given)	i	-9	5	-33*
C/C=C(\C)C(=O)NCCN1C2=NC[C@H](C(C)C)N2C[C@@H]1Cc1ccc(OC)cc1	i	-70*	-72*	-2
